Only a selection was taken, and hits are over-represented in it overall.
ST2 IL33 inh – inhibitors of human ST2 (IL1RL1) binding to IL-33; Q01638; 2.3% of 78,000 active; AlphaLISA ST2-Fc/biotin-IL-33 interaction, 1 h; inhibition, % for hits at 17 µM; AID 1259354; in the data active means inhibition above about 30%
Target sequence (Q01638 whole entry, looked up): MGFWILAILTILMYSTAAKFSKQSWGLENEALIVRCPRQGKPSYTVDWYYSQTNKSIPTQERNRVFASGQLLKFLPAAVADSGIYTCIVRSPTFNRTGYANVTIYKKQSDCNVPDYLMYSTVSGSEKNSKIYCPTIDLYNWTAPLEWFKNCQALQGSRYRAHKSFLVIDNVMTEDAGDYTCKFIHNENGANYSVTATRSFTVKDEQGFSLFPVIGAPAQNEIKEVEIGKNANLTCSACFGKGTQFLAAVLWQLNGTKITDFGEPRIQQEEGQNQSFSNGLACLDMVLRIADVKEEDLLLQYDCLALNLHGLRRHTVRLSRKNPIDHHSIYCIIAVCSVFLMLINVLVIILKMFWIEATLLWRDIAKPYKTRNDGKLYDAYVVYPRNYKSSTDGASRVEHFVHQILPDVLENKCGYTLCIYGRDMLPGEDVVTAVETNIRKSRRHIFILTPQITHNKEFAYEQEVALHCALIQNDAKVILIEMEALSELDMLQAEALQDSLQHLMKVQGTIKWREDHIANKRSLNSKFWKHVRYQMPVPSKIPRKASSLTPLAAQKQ
Hits are given with their value; 0 = inactive; ! = repeats disagree.

SMILES | ST2 IL33 inh
Cn1c(=NC(=O)c2ccc(S(=O)(=O)N3CCCC3)cc2)sc2cc(Cl)ccc21 | 0
COc1cc(C2C(C#N)=C(N)OC3=C2C(=O)CC(c2ccccc2)C3)cc(OC)c1OC (stereo not drawn) | 0
O=C1CC(c2ccccc2)CC2=C1C(c1cc(Br)ccc1F)Nc1ccccc1N2 (stereo not drawn) | 0
Cc1cc(Cl)ccc1-c1ccc(C=O)o1 | 0
CCc1ccccc1N(CC(=O)NC(C)(C)C)S(=O)(=O)c1ccccc1 | 0
CC1=C[C@@H](CNC(=O)NC2CCCCC2)[C@H](C(C)C)C[C@H]1CC(=O)O | 0
COc1ccc2oc(=Nc3ccc(Cl)cc3Cl)c(C(=O)NC(C)=O)cc2c1 | 33%
CCOc1ccc2nc(SCC(=O)Nc3ccccc3Br)[nH]c2c1 | 0
O=C1OC(c2ccc(Br)cc2)=N/C1=C\C=C\c1ccccc1 | 0
COc1cccc(C2CC(c3ccc(F)cc3)n3nc(N)nc3N2)c1 (stereo not drawn) | 0
COc1ccc(/C=C2\SC(=O)N(CC(=O)N3CCCCC3)C2=O)cc1OC | 0
COCCNC(=S)N[C@H]1C[C@H]2C(=O)NC[C@@H](CCC(=O)N3CCN(c4ccccc4)CC3)N2C1 | 0
COC(=O)c1ccc(C(=O)Nc2nc3ccc4nc(C)sc4c3s2)cc1 | 30%
O=C(Nc1c[nH]c(=O)[nH]c1=O)c1ccc(N2C(=O)C3C4C=CC(C4)C3C2=O)cc1 (stereo not drawn) | 0
CC1=C(C(=O)OC2CCCC2)C(c2cccc3ccccc23)NC(=O)N1 (stereo not drawn) | 0
Cc1cccn2c(=O)c3cc(C(=O)NCc4cccnc4)c(=N)n(CCCn4ccnc4)c3nc12 | 0
CCOC(=O)Cn1c(=O)n(-c2ccc(F)cc2)c2nc(-c3ccc(Cl)cc3)nc(C(N)=O)c21 | 0
CCCCn1ncc(C)c1NC(=O)[C@H]1CCCO1 | 0
O=C(Nc1ccccc1-c1nc2ccccc2[nH]1)c1ccc(S(=O)(=O)N2CCCC2)cc1 | 0
CC(=O)N1CCN(c2ncccc2CNC(=O)c2ccc(C)s2)CC1 | 0
COc1cc(CCCO)cc(-c2cc(CCCO)cc(OC)c2O)c1O | 0
CCN(CC)c1ccc(NS(=O)(=O)c2ccc(OC)cc2)cc1 | 35%
Cc1nnc(NC(=O)c2ccc(C(C)C)cc2)s1 | 92.0%
COc1ccc(/C=C2\N=C(c3cccc(I)c3)OC2=O)cc1 | 31.0%
Cc1ccc(-c2csc(/C(C#N)=C/c3cccs3)n2)cc1 | 64%
SMILES | ST2 IL33 inh
COc1ccc(CN2CCNC(=O)C2CC(=O)N2CCN(c3ccccc3C)CC2)cc1C (stereo not drawn) | 0
COc1ccccc1CNC(=O)c1cccc(Cl)c1 | 0
Cc1ccccc1CSC1=NCCN1C(=O)c1cccc(F)c1 | 0
O=C(Nc1ccccc1)N1C[C@@H]2C[C@H](C1)c1ccc(-c3ccc(OC(F)(F)F)cc3)c(=O)n1C2 | 33.0%
COc1cccc(C2C(C(=O)OCCC(C)C)=C(C)Nc3nnnn32)c1OC (stereo not drawn) | 0
CN1CCN(CCCOc2ccc(C(C)(C)c3ccccc3)cc2)CC1 | 0
CN(CCCNC(=O)c1cc(-c2cccnc2)nc2ccccc12)Cc1ccccc1 | 0
N#Cc1c(-c2ccccc2)c(C#N)c2nc3ccccc3n2c1N | 32%
Cc1ccc(C(C)C)c(OCC(=O)Nc2cccc(NC(=O)C(C)C)c2)c1 | 0
Clc1nc(N2CCCCC2)nc(N2CCOCC2)n1 | 0
CC(C)(C)c1ccc(S(=O)(=O)Nc2ccccn2)cc1 | 0
O=C1CCc2cc(S(=O)(=O)N3CC(=O)N(CCc4ccccc4)C(=O)C3)ccc2N1 | 0
COc1ccc2nc(SCC(=O)c3ccc4c(c3)OCO4)[nH]c2c1 | 0
O=[N+]([O-])c1cc(CN2CCOCC2)c(O)c2ncccc12 | 0
C[C@H]1[C@@H]2[C@@H](O)[C@H]([C@H](C)C(=O)N3CCCC3)CC[C@@]2(C)CC[C@@H]1NC(=O)C1CC1 | 0
NS(=O)(=O)c1ccccc1Cl | 0
CCCN(CCC)C(=O)Cn1c(=O)n(CCC(=O)NCc2ccccc2)c(=O)c2sccc21 | 0
O=C(CCC1CCCC1)N1CCN(Cc2ccccc2Cl)CC1 | 0
O=C(NCC1CCCO1)C1CCN(C2CCN(CC#Cc3ccccc3)CC2)CC1 (stereo not drawn) | 0
COc1ccc2cc(C(=O)NC(C)=O)c(=Nc3ccc(F)cc3)oc2c1 | 0
CNC(=O)C1CCC(Cn2c(=O)c3sccc3n(CC(=O)Nc3cccc(OC)c3)c2=O)CC1 (stereo not drawn) | 0
O=C(O)c1ccc(S(=O)(=O)c2ccccc2)cc1 | 0
Cc1c(C=O)c2ccccc2n1CC(=O)N1CCCc2ccccc21 | 0
CCn1ncc2[nH]c(-c3cnn(C)c3-c3ccccc3)nc21 | 0
Cc1cc(-c2cc3c(n(Cc4cccnc4)c2=O)CCN(C(=O)c2nonc2C)C3)ccc1F | 0
COc1ccc(NC(=O)c2ccccc2Sc2ccc([N+](=O)[O-])cc2)cc1 | 0
O=C(CN1C(=O)CSc2ccc(S(=O)(=O)N3CCCCC3)cc21)NCCN1CCCC1 | 0
Cn1ccnc1-c1nccn1C1CCCC1 | 0
COc1ccc2nc3oc(C(=O)NCc4cccs4)cc3cc2c1 | 35%
COc1ccc(S(=O)(=O)N(CC(=O)NC2CC2)c2ccccc2OC)cc1 | 0
